# Activity calls are given as the source filed them.
# Tests used:
# [1] = optical density shifts of acrAB sulA E. coli – strain DRC41, OD650, 48 h, E. coli filamentation inducer project, primary screen (AID 1152); details: higher = more signal, called active from +8 up or from −8 down;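 note: E. coli MC1000 strain DRC41 lacking acrAB efflux pump and sulA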
# [2] = probe aLefty1 binding on compound microarray – biochemical, small-molecule microarray, 635/667 nm fluorescence, primary screen (AID 1153); details: higher = more signal;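 note: score merges spot fluorescence with signal-to-noise ratio from the scanned slide images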
# [3] = plasmodial surface anion channel blockers, osmotic lysis – cell-based, P. falciparum Indochina, OD700, 1 h, primary screen (AID 1154); details: P. falciparum Indochina infected RBC osmotic lysis, higher = more signal, called active from +8 up or from −8 down
# [4] = plasmodial surface anion channel blockers, osmotic lysis – cell-based, P. falciparum Indochina, OD700, 2 h, primary screen (AID 1155);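 note: lysis reports solute entry through the parasite surface anion channel PSAC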; details: P. falciparum Indochina infected erythrocytes, higher = more signal, called active from +8 up or from −8 down
# [5] = changes in parasitized red cell lysis, either direction – P. falciparum Indochina, OD700, 3 h, PSAC antagonist project, primary screen (AID 1156); details: P. falciparum-infected erythrocytes, osmotic lysis, higher = more signal, called active from +8 up or from −8 down
# [6] = plasmodial surface anion channel blockers, osmotic lysis – cell-based, P. falciparum Indochina, OD700, 18 h, primary screen (AID 1157); details: P. falciparum Indochina infected erythrocytes, osmotic lysis OD700, 18 h; higher = more signal, called active from +8 up or from −8 down
# [7] = S6 kinase pathway phospho-S6 level changes – cell-based, A549, cytoblot, luminescence, serum-stimulated, primary screen (AID 1158); details: 5 h, higher = more signal;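 note: serum-stimulated A549 lung adenocarcinoma cells; signal is phosphorylated S6 detected by cytoblot immunostaining with HRP secondary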
# [8] = molecular target: NADPH oxidase 2 (Homo sapiens) (UniProt P04839); assay: compounds shifting NOX2 Amplex Red fluorescence – cell-based, HEK293-NOX2, PMA-stimulated, NOX inhibitor project, primary screen (AID 1159); details: 45 min, higher = more signal, called active from +8 up or from −8 down; note: test concentration not given here
# NADPH oxidase 2 (Homo sapiens), sequence (P04839 whole entry, looked up): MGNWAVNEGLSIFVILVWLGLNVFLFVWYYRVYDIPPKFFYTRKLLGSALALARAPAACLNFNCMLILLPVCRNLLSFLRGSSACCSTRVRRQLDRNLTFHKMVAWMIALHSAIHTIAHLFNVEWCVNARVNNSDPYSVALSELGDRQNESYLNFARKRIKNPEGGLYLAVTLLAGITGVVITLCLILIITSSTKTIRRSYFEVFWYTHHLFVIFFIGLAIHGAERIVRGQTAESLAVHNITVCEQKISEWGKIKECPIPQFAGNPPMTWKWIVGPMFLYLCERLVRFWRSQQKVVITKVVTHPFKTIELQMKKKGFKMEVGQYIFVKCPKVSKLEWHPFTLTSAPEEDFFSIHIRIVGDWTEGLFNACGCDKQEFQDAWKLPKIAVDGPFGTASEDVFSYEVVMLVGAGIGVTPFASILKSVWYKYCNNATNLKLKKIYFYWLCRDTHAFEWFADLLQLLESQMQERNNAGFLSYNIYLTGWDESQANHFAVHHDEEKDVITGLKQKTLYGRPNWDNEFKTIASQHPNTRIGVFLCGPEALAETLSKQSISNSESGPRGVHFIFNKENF
# [9] = molecular target: NADPH oxidase 4 (Homo sapiens) (UniProt Q9NPH5); assay: compounds shifting NOX4 Amplex Red fluorescence – cell-based, HEK293-NOX4, tetracycline-induced, NOX inhibitor project, primary screen (AID 1160); details: HEK293-NOX4, Amplex Red H2O2 fluorescence, 45 min; higher = more signal, called active from +8 up or from −8 down
# NADPH oxidase 4 (Homo sapiens), sequence (Q9NPH5 whole entry, looked up): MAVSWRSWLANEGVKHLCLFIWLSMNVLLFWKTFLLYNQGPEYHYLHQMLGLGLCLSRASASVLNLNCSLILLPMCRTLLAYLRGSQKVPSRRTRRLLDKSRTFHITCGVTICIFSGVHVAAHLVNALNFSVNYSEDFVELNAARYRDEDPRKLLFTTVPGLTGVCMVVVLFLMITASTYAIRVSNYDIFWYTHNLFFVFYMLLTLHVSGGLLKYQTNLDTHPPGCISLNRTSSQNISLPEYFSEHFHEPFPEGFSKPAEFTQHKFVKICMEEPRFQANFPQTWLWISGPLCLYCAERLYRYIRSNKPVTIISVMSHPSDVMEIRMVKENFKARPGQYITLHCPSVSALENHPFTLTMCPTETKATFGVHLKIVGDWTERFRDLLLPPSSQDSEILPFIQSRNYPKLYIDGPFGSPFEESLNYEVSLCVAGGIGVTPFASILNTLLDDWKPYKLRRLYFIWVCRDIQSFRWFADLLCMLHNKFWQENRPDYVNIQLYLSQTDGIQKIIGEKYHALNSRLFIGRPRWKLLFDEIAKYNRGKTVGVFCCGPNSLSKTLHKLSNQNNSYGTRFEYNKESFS
# [10] = molecular target: NADPH oxidase 5 (Homo sapiens) (UniProt Q96PH1); assay: compounds shifting NOX5 Amplex Red fluorescence – cell-based, HEK293-NOX5, NOX inhibitor project, primary screen (AID 1161); details: HEK293-NOX5, ionomycin, 45 min, higher = more signal
# NADPH oxidase 5 (Homo sapiens), sequence (Q96PH1 whole entry, looked up): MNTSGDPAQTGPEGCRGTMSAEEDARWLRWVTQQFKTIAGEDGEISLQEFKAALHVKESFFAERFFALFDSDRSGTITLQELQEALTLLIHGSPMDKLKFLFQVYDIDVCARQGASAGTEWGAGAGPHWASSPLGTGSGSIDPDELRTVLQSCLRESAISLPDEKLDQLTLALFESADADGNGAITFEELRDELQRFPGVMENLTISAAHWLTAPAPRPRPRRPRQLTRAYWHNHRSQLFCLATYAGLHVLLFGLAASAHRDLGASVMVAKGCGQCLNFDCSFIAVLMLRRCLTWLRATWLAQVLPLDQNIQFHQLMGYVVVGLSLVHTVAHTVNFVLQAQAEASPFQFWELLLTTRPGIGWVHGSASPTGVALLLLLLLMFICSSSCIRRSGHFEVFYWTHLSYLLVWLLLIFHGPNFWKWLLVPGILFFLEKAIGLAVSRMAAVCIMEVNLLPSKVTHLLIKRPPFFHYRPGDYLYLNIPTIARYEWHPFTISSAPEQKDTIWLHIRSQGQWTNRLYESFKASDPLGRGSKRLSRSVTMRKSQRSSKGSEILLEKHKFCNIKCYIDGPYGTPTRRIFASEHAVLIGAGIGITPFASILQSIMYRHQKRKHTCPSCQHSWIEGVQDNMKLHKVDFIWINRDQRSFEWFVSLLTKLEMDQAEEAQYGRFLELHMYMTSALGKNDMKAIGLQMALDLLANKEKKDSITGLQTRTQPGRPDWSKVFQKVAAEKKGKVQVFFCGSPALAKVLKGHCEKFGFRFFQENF
Compound,z-score [1],composite z-score [2],z-score [3],z-score [4],z-score [5],z-score [6],z-score [7],z-score [8],z-score [9],z-score [10]
CC(=O)OC[C@H]1O[C@@H](ON=C(C)CCN2CCCc3nc(C)c(C)cc32)[C@H](OC(C)=O)[C@@H](OC(C)=O)[C@@H]1OC(C)=O,-1.13 (inactive),-0.115,-0.72 (inactive),0.0956 (inactive),1.01 (inactive),-1.18 (inactive),0.649,0.502 (inactive),-1.36 (inactive),-1.09
CC(=O)OC[C@H]1OC(ON=CC[C@@H]2C=C[C@H](OC(C)=O)[C@@H](COC(C)=O)O2)[C@H](OC(C)=O)[C@@H](OC(C)=O)[C@@H]1OC(C)=O (stereo not given in full),-0.0016 (inactive),0.315,0.202 (inactive),0.0995 (inactive),0.153 (inactive),0.22 (inactive),-0.999,0.00176 (inactive),0.186 (inactive),0.0378
CCOC(=O)[C@H](Cc1ccccc1)NC(=O)CCC1CC(OC(=O)NCCc2ccc(F)cc2)CC2(CCCC(COC(=O)NCCOC)O2)O1 (stereo not given in full),0.602 (inactive),-0.0468,19.4 (active),4.99 (inactive),0.486 (inactive),0.737 (inactive),0.011,0.188 (inactive),0.251 (inactive),0.0245
CCOC(=O)[C@H](CC(C)C)NC(=O)CCC1CC(OC(=O)NCCc2ccc(F)cc2)CC2(CCCC(COC(=O)NCCC(C)C)O2)O1 (stereo not given in full),-1.14 (inactive),0.0451,6.28 (inactive),0.267 (inactive),0.0542 (inactive),0.0517 (inactive),-0.326,1.26 (inactive),-1.27 (inactive),-0.8
O=C1[C@H]2[C@H]3[C@H](O)[C@H](O)CC(=NOCc4ccccc4)[C@@H]3CC[C@H]2C(=O)N1c1ccc(F)cc1F,-0.246 (inactive),-0.391,1.17 (inactive),-0.56 (inactive),0.512 (inactive),-1.36 (inactive),2.35,-0.409 (inactive),0.18 (inactive),0.343
C=CC[C@@H]1C=C[C@H](ON=C(C)CCN2CCc3nc(-c4ccccc4)c(-c4ccccc4)cc3C2)[C@@H](CO)O1,0.418 (inactive),0.0446,4.53 (inactive),0.809 (inactive),0.85 (inactive),0.538 (inactive),-0.0288,-2.79 (inactive),-0.835 (inactive),-2.75
Cc1ccc(S(=O)(=O)N[C@@H]2COC(=O)[C@@H](C)COC(=O)CC=C[C@H]2C)cc1,-0.891 (inactive),-0.103,0.124 (inactive),0.279 (inactive),-0.305 (inactive),-0.113 (inactive),-0.0223,-1.19 (inactive),-1.59 (inactive),-0.728
C=C(C)C(=O)OCC1CN2[C@@H](CC[C@@H](C)[C@@H]2c2ccc(Br)cc2)C(=O)O1 (stereo not given in full),-0.949 (inactive),0.183,3.23 (inactive),0.672 (inactive),0.189 (inactive),0.491 (inactive),-0.48,-0.0685 (inactive),-0.149 (inactive),-0.475
O=C1C[C@@H](O)[C@@H](O)[C@@H]2[C@@H]3C(=O)N(Cc4ccc5c(c4)OCO5)C(=O)[C@@H]3CC[C@H]12,-0.116 (inactive),-0.104,1.52 (inactive),0.14 (inactive),-0.582 (inactive),0.207 (inactive),-0.196,-0.148 (inactive),0.314 (inactive),-0.36
CC(C)=NOC[C@@H](C)[C@H](OCc1ccccc1)C(C)C,0.287 (inactive),0.103,0.641 (inactive),0.503 (inactive),0.795 (inactive),0.39 (inactive),0.453,0.409 (inactive),-1.72 (inactive),-1
COC(=O)CC=C[C@@H](C)[C@@H](C=NO[C@H](C)c1cn([C@H](CO)Cc2ccccc2)nn1)OC,-0.36 (inactive),-0.104,0.727 (inactive),0.0995 (inactive),-0.721 (inactive),0.0239 (inactive),-0.505,0.824 (inactive),0.541 (inactive),0.299
CON=C[C@@H](C)[C@H](OCc1ccccc1)C(C)C,-2.85 (inactive),-0.378,0.0221 (inactive),0.234 (inactive),0.718 (inactive),-1.37 (inactive),0.564,-0.307 (inactive),-1.21 (inactive),-0.786
O=C1C[C@@H](O)[C@@H](O)[C@@H]2[C@@H]3C(=O)N(c4cccc(Oc5ccccc5)c4)C(=O)[C@@H]3CC[C@H]12,-0.367 (inactive),0.0446,0.429 (inactive),0.0618 (inactive),-0.195 (inactive),-0.0653 (inactive),-0.875,-0.0166 (inactive),0.6 (inactive),0.124
COc1cccc([C@H]2Oc3ccc(OC)cc3C(=NO[C@H](C)c3cn([C@H](CO)Cc4ccccc4)nn3)[C@@H]2O)c1,0.348 (inactive),-0.142,1.38 (inactive),0.0637 (inactive),0.151 (inactive),0.22 (inactive),-0.16,-0.809 (inactive),0.364 (inactive),-0.781
CCc1cc2c(nc1CC)CCN(CCC(C)=NO[C@H](C)c1cn([C@@H]3COC[C@H]3O)nn1)C2,0.211 (inactive),0.199,1.34 (inactive),0.72 (inactive),0.322 (inactive),0.367 (inactive),-0.656,-0.539 (inactive),-0.138 (inactive),0.779
C[C@@H]1CC[C@H]2C(=O)O[C@@H](COc3ccc(C(C)(C)C)cc3)CN2[C@@H]1c1ccc(Br)cc1,0.328 (inactive),-0.229,0.857 (inactive),0.681 (inactive),-1.34 (inactive),0.54 (inactive),-0.0874,-0.303 (inactive),0.732 (inactive),0.154
COc1ccc(COC(=O)NN=C2C[C@@H](O)[C@@H](O)[C@@H]3[C@@H]4C(=O)N(Cc5ccccc5)C(=O)[C@@H]4CC[C@H]23)cc1,-0.0671 (inactive),0.641,8.9 (active),0.507 (inactive),-1.3 (inactive),-1.17 (inactive),-0.411,1.43 (inactive),0.954 (inactive),0.729
COC(=O)CC=C[C@@H](C)[C@@H](C=NOC[C@@H](O)[C@H]1O[C@@H]2OC(C)(C)O[C@@H]2[C@H]1O)NS(=O)(=O)c1ccc(C)cc1,0.463 (inactive),0.165,-0.0598 (inactive),0.0216 (inactive),-0.268 (inactive),0.0967 (inactive),-0.979,0.214 (inactive),0.171 (inactive),0.829
CCOC(=O)[C@H](CC(C)C)NC(=O)CCC1CC(OC(=O)NCc2cccc3ccccc23)CC2(CCCC(COC(=O)NCc3cccc(C(F)(F)F)c3)O2)O1 (stereo not given in full),0.366 (inactive),-0.144,-0.406 (inactive),-0.0787 (inactive),0.976 (inactive),0.613 (inactive),0.273,0.176 (inactive),0.794 (inactive),0.259
COc1ccc(O[C@H]2C=C[C@@H](c3ccccc3)O[C@@H]2COC(=O)CCC(C)=NO[C@@H]2O[C@H](COC(C)=O)[C@@H](OC(C)=O)[C@H](OC(C)=O)[C@H]2OC(C)=O)cc1,0.37 (inactive),-0.019,1.73 (inactive),0.583 (inactive),1.1 (inactive),0.539 (inactive),-1.01,1.08 (inactive),1.75 (inactive),0.222
C[C@@H](c1ccccc1)N1C(=O)[C@H]2[C@H]3[C@H](O)[C@H](O)CC(=NOCc4ccccc4)[C@H]3CC[C@H]2C1=O,0.331 (inactive),-0.0518,31.6 (active),6.36 (inactive),0.321 (inactive),1.21 (inactive),-0.182,-1.53 (inactive),0.0357 (inactive),-3.27
CC(C)CON=C1C[C@@H](O)[C@@H](O)[C@@H]2[C@@H]3C(=O)N(C4CCCCC4)C(=O)[C@@H]3CC[C@H]12,0.539 (inactive),-0.101,-0.172 (inactive),0.193 (inactive),0.168 (inactive),0.0575 (inactive),-0.545,-0.671 (inactive),-0.118 (inactive),-0.246
CCOC(=O)[C@H](Cc1ccccc1)NC(=O)CCC1CC(OC(=O)NCc2cccc3ccccc23)CC2(CCCC(COC(=O)NCC(c3ccccc3)c3ccccc3)O2)O1 (stereo not given in full),-0.0812 (inactive),-0.116,9.16 (active),1.24 (inactive),-1.06 (inactive),-0.343 (inactive),0.704,0.782 (inactive),0.674 (inactive),0.347
COC(=O)CC=C[C@@H](C)[C@@H](C=NO[C@@H](C)c1cc(-c2c(C)cc(C)cc2C)no1)NS(=O)(=O)c1ccc(C)cc1,-0.466 (inactive),0.0437,1.34 (inactive),-0.745 (inactive),0.971 (inactive),-1.89 (inactive),1.13,-0.868 (inactive),-0.115 (inactive),-1.47
CCc1cc2c(nc1CC)CCN(CCC(C)=NO[C@H](C)c1cn([C@H](CO)Cc3ccccc3)nn1)C2,-0.266 (inactive),0.832,4.7 (inactive),1.3 (inactive),1.84 (inactive),0.514 (inactive),0.917,-0.221 (inactive),-0.461 (inactive),2.32
COc1ccc(O[C@@H]2[C@H](O)CO[C@@H]2C=Cc2ccccc2)cc1,-1.74 (inactive),0.417,5.53 (inactive),-0.0327 (inactive),1.23 (inactive),-0.66 (inactive),1.49,0.561 (inactive),-0.92 (inactive),-2.07

# Source: PubChem BioAssay
